Source: PubChem
In the library only some 10% were active in any assay of this set; here they are far more common.
HP1b chromo inh – inhibitors of HP1-beta chromodomain binding to methylated histone tails; P83916; AlphaScreen HP1-beta / biotin-H3K9me3 peptide binding; Potency, µM (highest dose often 114 µM), actives largely listed as inhibitors; 0.56% of 390,000 active; note: nearly all actives have a fitted effect of over 70% in size
Target sequence (P83916 whole entry, looked up): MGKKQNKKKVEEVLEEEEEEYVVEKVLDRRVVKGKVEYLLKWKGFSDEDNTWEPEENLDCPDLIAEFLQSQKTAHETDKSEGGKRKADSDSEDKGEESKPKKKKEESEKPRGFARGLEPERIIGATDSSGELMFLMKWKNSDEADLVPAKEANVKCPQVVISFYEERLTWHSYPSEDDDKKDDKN
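Compound inhibition of the preformed complex between 50 nM HP1-beta and 50 nM biotinylated H3K9me3 peptide was read by AlphaScreen. Buffer was PBS pH 7.4 with 0.01% Tween-20. Incubations ran 30 min at room temperature, with 10 ug/mL donor/acceptor beads.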
BAZ2B block – blocks human BAZ2B; 4.4% of 360,000 active; Potency, µM (top dose mostly 114 µM), actives largely listed as inhibitors; AlphaScreen BAZ2B-H3K14Ac peptide displacement; Q9UIF8; AID 504333; note: nearly all actives have a fitted effect of over 60% in size
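Multi-concentration screen (max 110 uM) measuring displacement of acetylated histone H3 peptide from BAZ2B by AlphaScreen, using 50 nM protein, 50 nM peptide and 10 ug/mL streptavidin donor plus Ni-chelate acceptor beads.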
GLS inh – inhibitors of human glutaminase (GLS); O94925; GLS enzymatic activity, qHTS titration; Potency, µM (doses to about 45.5 µM), hits mostly inhibitors; 0.21% of 410,000 active
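Coupled fluorescence readout: glutamate oxidase/HRP/Amplex Red detect glutamate formed by hKGA from L-glutamine (1 mM solution added). Buffer 45 mM KH2PO4 pH 8.2, 0.02% Tween-20; reads at t0 and 30 min RT.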
JMJD2A Tudor inh – blocks the human JMJD2A Tudor domain; AID 504339; Potency, µM (doses to about 114 µM), most hits filed as inhibitors; 4.4% of 390,000 active; AlphaScreen JMJD2A-Tudor / H3K4me3 peptide binding; O75164; note: nearly all actives have a fitted effect of over 50% in size
G9a block – blocks human histone lysine methyltransferase G9a; Q96KQ7; G9a H3K9 monomethylation, AlphaScreen, 2 h; Potency, µM (doses to about 102 µM), actives largely listed as inhibitors; 8.8% of 350,000 active; AID 504332; note: nearly all actives have a fitted effect of over 75% in size
Target sequence (Q96KQ7 913-1193 limits assumed): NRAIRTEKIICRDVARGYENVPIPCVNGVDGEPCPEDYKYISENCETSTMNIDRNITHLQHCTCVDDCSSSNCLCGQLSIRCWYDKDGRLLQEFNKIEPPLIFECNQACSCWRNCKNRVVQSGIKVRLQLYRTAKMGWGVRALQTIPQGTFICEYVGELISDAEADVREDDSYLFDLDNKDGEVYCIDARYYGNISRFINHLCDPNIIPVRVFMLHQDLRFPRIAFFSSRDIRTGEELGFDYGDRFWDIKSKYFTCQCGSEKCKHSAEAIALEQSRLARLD
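Signal arises when biotinylated H3K9 peptide, once monomethylated, bridges streptavidin donor and antibody-captured acceptor beads. Enzyme at 20 nM was preincubated 15 min with test compounds; peptide 500 nM and SAM 20 uM then reacted for 2 h.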
Numbers stand for hits; - = inactive; ? = inconclusive; . = no result given; [ ] = dose if it differs, or a comment. Calls come from the whole dose curve; as a rule, active = well fitted curve in the direction sought with a large enough effect; inconclusive = small, poorly fitted or top-dose-only effect, or another doubt; inactive = no such curve, though single readings can be large; an effect the other way counts as inactive or inconclusive.

SMILES | HP1b chromo inh | BAZ2B block | GLS inh | JMJD2A Tudor inh | G9a block
CCCNC(=O)c1nc(C)n(-c2cc(Cl)ccc2Cl)n1 | - | - | - | - | -
Cc1cc(O)c2c(c1O)C(=O)[C@]13C(=C2O)C(=O)[C@@H]2[C@@H](O)[C@H]1[C@@H]1[C@H](O)[C@H]3C(=O)C3=C(O)c4c(O)cc(C)c(O)c4C(=O)[C@]312 | ? | . | 6.31µM | 7.94µM | .
Cc1nc(Nc2c(Cl)cccc2Cl)sc1C(=O)Nc1ccccc1 | - | ? | - | - | 50µM
Cc1cccc(-n2c(C)cc(C(=S)N3CCOCC3)c2C)c1C | ? | - | - | ? | ?
Cc1ccc(-n2c(C)cc(/C([O-])=C(/C(=S)Nc3ccc(F)c(Cl)c3)[n+]3ccccc3)c2C)cc1 | - | ? | - | - | ?
O=C(c1ccco1)N1CCN(C(=O)c2ccc(-c3cccc(C(F)(F)F)c3)o2)CC1 | - | ? | - | - | -[0.501 µM]
Cc1ccc(OCC(=O)Nc2c[nH]c(=O)[nH]c2=O)cc1C | - | - | - | - | -
CC(C)(C)C(=O)OCc1cn(-c2ccccc2)nn1 | - | - | - | - | -[12.7 µM]
CCCCN(CCCC)S(=O)(=O)c1ccc2oc(C(=O)NCc3ccc(C)cc3)c(C)c2c1 | - | - | - | - | -
O=C(O)CNC(=O)CC1S/C(=N/N=C2\CSC(=O)N2)NC1=O (stereo not given) | - | 6.31µM | - | 7.08µM | -
O=S(=O)(c1ccccc1)N(CC(O)CN1CCOCC1)c1ccccc1 (stereo not given) | - | - | - | - | -
CN1CCN(c2ccc(C(=O)c3ccc(Br)cc3)cc2[N+](=O)[O-])CC1 | ? | 40µM | - | 22µM | 45µM
NS(=O)(=O)c1ccc(N=Nc2c(O)c(C(=O)O)cc3ccccc23)cc1 | ? | 40µM | - | ? | -[0.501 µM]
COc1cc(NC(=O)c2onc(C)c2Cl)c(OC)cc1Cl | - | - | - | - | -
CC1(C)CC(=O)c2cn3ncnc3nc2C1 | - | - | - | - | -[12.7 µM]
Oc1ccc(NCc2ccccc2OCc2ccc(Cl)cc2)cc1 | - | - | - | ? | 7.9µM
S=C(NCc1ccncc1)NC1CCCC1 | - | - | - | - | 50µM
Cc1ccc(N2CCN(C(=O)CCc3c(C)nc4ncnn4c3C)CC2)c(C)c1 | - | - | - | - | -
CC1=C(C(=O)OC2CCCCC2)C(c2ccc(C)o2)C2=C(CC(C)(C)CC2=O)N1 (stereo not given) | - | - | - | - | -[12.7 µM]
O=C(Cc1ccccc1Cl)Nc1ccc(S(=O)(=O)Nc2nccs2)cc1 | - | - | - | - | -
CCN(CC)S(=O)(=O)c1ccc(N2CCCCC2)c(NC(=O)C2=COCCO2)c1 | - | - | - | - | -
Cc1ccc(C(=O)COC(=O)CNS(=O)(=O)c2ccc(C)cc2)cc1 | - | - | - | - | -
CSc1cccc(NC(=O)/C=C/c2ccccc2)c1 | - | - | - | - | -
Cc1ccc(-n2[nH]c(C)c(/C=N/NC(=O)c3ccc(O)cc3O)c2=O)cc1 | - | 28µM | - | 32µM | -
O=C(O)c1cc([N+](=O)[O-])ccc1NCCCc1ccccc1 | - | . | - | - | -[12.7 µM]
SMILES | HP1b chromo inh | BAZ2B block | GLS inh | JMJD2A Tudor inh | G9a block
Cc1ccc(-c2cnc(NCc3cc4c(cc3[N+](=O)[O-])OCO4)n2C)cc1C | ? | - | - | 32µM | -
N#Cc1c(-c2ccncc2)c2c([nH]c1=S)CCCC2 | - | ? | - | 2.2µM | 2.2µM
COC(=O)C1=C(C)OC(N)=C(C#N)C1c1cc2cc(C)ccc2nc1Cl (stereo not given) | - | - | - | - | 40µM
O=[N+]([O-])c1ccc(N2CCCCC2)cc1NCCOc1ccccc1 | ? | ? | - | - | ?
O=C(O)c1cc(S(=O)(=O)Nc2cc(Cl)ccc2Oc2ccccc2)ccc1O | - | - | - | - | 15.8µM
O=C(NC(=S)NCCc1ccccn1)c1ccco1 | - | - | - | - | -
O=C(NN1C(=O)/C(=C/C=C/c2ccco2)SC1=S)c1ccccc1O | 13µM | 13µM | - | 8.9µM | .
COc1ccc(N2CCN(C(=O)C3Cc4ccccc4CN3C(=O)c3ccco3)CC2)cc1 (stereo not given) | - | - | - | - | ?
COc1ccc(CNc2ncnc3cc(Cl)ccc23)cc1OC | - | - | - | - | -
O=C(c1ccccc1)c1ccc(O)cc1O | - | - | - | - | -
c1ccc(OCCOCCN2CCOCC2)cc1 | - | - | - | - | -
CCn1c(CC(=O)Nc2ccccc2OC)nnc1SCC(=O)Nc1ccccc1F | - | - | - | - | -
O=C(c1ccc(-c2cccc(C(F)(F)F)c2)o1)N1CCCCCCC1 | - | - | - | - | 50µM
O=C(Nc1nnc(C2=COCCO2)o1)c1ccc(S(=O)(=O)N2CCOCC2)cc1 | - | . | - | 79µM | 50µM
CSc1oc(-c2ccco2)nc1S(=O)(=O)c1ccccc1 | - | - | - | - | 32µM
COc1ccccc1OCCCCN1CCC(C)CC1 | ? | ? | - | 13µM | 25µM
O=C(CN1C(=O)NC(CCc2ccccc2)C1=O)Nc1ccc(F)c(F)c1F (stereo not given) | - | . | - | - | .
COc1ccc(NC(=O)CSc2nccn2-c2ccccc2)c(OC)c1 | - | ? | - | - | ?
Cc1nn(CCCNC(=O)C2CCCO2)cc1Br (stereo not given) | - | - | - | - | -
CCCCC(=O)NC(c1ccccc1OC)c1ccc2cccnc2c1O (stereo not given) | - | ? | - | -[11.4 µM] | -
Cc1nc(NC(C)(C)CO)c([N+](=O)[O-])cc1[N+](=O)[O-] | - | - | - | ? | -
Cc1[nH]n(-c2ncc(-c3ccccc3)s2)c(=O)c1C(c1ccc(Cl)cc1)C(C#N)C#N (stereo not given) | ? | 39.8µM | - | 39.8µM | ?
N#CC1(c2ccccc2)CCN(S(=O)(=O)c2ccc(OC(F)(F)F)cc2)CC1 | - | - | - | - | -
O=C(Nc1cccc(S(=O)(=O)N2CCOCC2)c1)c1ccccn1 | - | ? | - | - | 25.1µM
COc1cc(OC)c(C2=NOC(C(=O)Nc3ccc4c(c3)OCO4)C2)cc1Cl (stereo not given) | - | - | - | - | 40µM
CC1CCc2cc(F)cc3c(O)c(C(=O)NCC4CCCO4)c(=O)n1c23 (stereo not given) | - | - | - | - | -
CC(C)OC(=O)c1cc2c(ccn2C)n1CC(=O)N(Cc1ccccc1)c1ccc(F)cc1 | ? | 40µM | - | 18µM | 28µM
Cc1ccc2sc(N(CCN(C)C)C(=O)c3ccc(S(=O)(=O)N4CC(C)OC(C)C4)cc3)nc2c1C (stereo not given) | - | ? | - | ? | 50µM
O=C(NCCN1CCOCC1)c1ccc(NS(=O)(=O)c2cccc([N+](=O)[O-])c2)cc1 | - | - | - | - | 50.1µM
